We go through 36 molecules from PubChem BioAssay (Tox21).

Results filed as inconclusive are left out. The source made the active and inactive calls. Calls follow the shape of the dose curve; as a rule, active = well fitted activation curve with a large enough effect in the repeat runs; inconclusive = weak or mixed curves; inactive = flat fitted curve, though single readings scatter. Non-standard residues stand in square brackets, D forms with d. Residues, ends and D or L forms follow the SMILES beside them. *: point of attachment. Sta = CC(C)C[C@H](N)[C@@H](O)CC(=O)O; Isovaleryl = CC(C)CC(=O)*
% is scaled to controls: 0 for no effect and ±100 for the full control effect.

The nature of one experiment: A CellTox Green Cytotoxicity Assay to monitor cytotoxicity in HepG2 cells - 32 hour (AID 1224883). Also: nearly all actives have a fitted effect of over 50% in size. Also: potency is read from the fitted curve at half-maximal effect. As to conditions: CellTox Green fluorescence; series mostly up to 76.8 µM; cytotoxicity increase: at the top concentration. In short, it runs like this:
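Real-time, homogeneous cytotoxicity readout: dead-cell DNA staining by CellTox Green in HepG2 monolayers, fluorescence measured at timed intervals up to 40 h of continuous compound exposure.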
On to `CCCC(=O)OC`, for which the “cytotoxicity increase” value is -6.87% (inactive).
Still for that read-out and setting: the figure for `Cc1ccc2ccccc2n1` is -11.7% (inactive).
For the molecule `CC(C)(C)c1ccc(N)cc1`, the Potency was 61.7 µM (active).
For `CC/C=C\CCCCCCCCCCOC(C)=O`, the “cytotoxicity increase” value was -2.71% (inactive).
Same read-out and setting: the figure for `C[C@@H]1CCC[C@H](C)N1CCCC(O)(c1ccccc1)c1ccccn1` (stereo not given in full) is -5.61% [at 35.3 µM] (inactive); for `c1cc2ccc3ccc4ccc5cccc6c(c1)c2c3c4c56` it is -14.8% [at 2.72 µM] (inactive).
On the same count and under the same terms, the result for `CC(C)(C)C(=O)CCc1ccc(Cl)cc1` reads 7.48% (inactive).
In the case of `COc1ccc(Cl)cc1C`, the “cytotoxicity increase” value is -2.08% (inactive).
On the same count and under the same terms, the figure for `Cc1ccc(OC(=O)CC(C)C)cc1` is 14.8% (inactive); for `CC1(C)CC(N)CC(C)(C)N1` it is -3.9% (inactive); for `N[C@H]1C(O)O[C@H](CO)[C@@H](O)[C@@H]1O` (stereo not given in full) it is 1.11% [at 35.3 µM] (inactive).
Same read-out and setting: the figure for `Cc1ccc(S(=O)(=O)NC(=O)NN2CC3CCCC3C2)cc1` (stereo not given) is -0.0577% [at 35.3 µM] (inactive); for `CCCCC(O)/C=C(C)/C=C/C=C/C(=O)N1CCCC1=O` (stereo not given) it is -0.324% [at 35.3 µM] (inactive).
Still for that read-out and setting: the result for `CCN(CC)CC` reads -1.59% (inactive); that for `Cc1cccc(N)n1`, -9.25% (inactive).
As for `O=C(O)Cc1ccccc1Oc1ccc(Cl)cc1Cl`, the “cytotoxicity increase” value was -3.51% [at 35.3 µM] (inactive).
On the same count and under the same terms, the result for `C[n+]1ccccc1/C=N/O` reads -0.228% [at 35.3 µM] (inactive); that for `COc1cnc(NS(=O)(=O)c2ccc(N)cc2)nc1`, -10.4% [at 35.3 µM] (inactive); that for `COc1ccccc1N1CCN(CC(O)COc2cc(OC)c(OC)c(OC)c2)CC1` (stereo not given), -6.05% [at 35.3 µM] (inactive).
The same measure, in the same setting: the figure for `C/C=C/C(=O)CCCC` is 3.52% (inactive).
Same read-out and setting: the result for `CC(=O)O[C@@H]1CC2C3CCc4cc(OC(=O)c5ccccc5)ccc4C3CCC2(C)[C@H]1OC(C)=O` (stereo not given in full) reads -17.5% [at 35.3 µM] (inactive).
Regarding `CC(C)CC(=O)N[C@H](C(=O)N[C@H](C(=O)N[C@@H](CC(C)C)[C@@H](O)CC(=O)N[C@@H](C)C(=O)N[C@@H](CC(C)C)[C@@H](O)CC(=O)O)C(C)C)C(C)C` (Isovaleryl-VV[Sta]A[Sta]-OH), the “cytotoxicity increase” value was -6.32% [at 35.3 µM] (inactive).
Still for that read-out and setting: the figure for `Cc1cc(=O)oc2cc(O[C@@H]3SC[C@@H](O)[C@H](O)[C@H]3O)ccc12` is -6.68% [at 35.3 µM] (inactive).
The same measure, in the same setting: the figure for `CC(C)(Sc1cc(C(C)(C)C)c(O)c(C(C)(C)C)c1)Sc1cc(C(C)(C)C)c(O)c(C(C)(C)C)c1` is -6.11% [at 35.3 µM] (inactive); for `CC(C)(C)C(=O)NCCCC(=O)O` it is -11.7% [at 35.3 µM] (inactive); for `Cc1nc2ccc(Cl)cc2[nH]1` it is -3.63% (inactive).
The same measure, in the same setting: the figure for `COC(=O)c1ccc(NC(C)=O)cc1OC` is -15.9% [at 35.3 µM] (inactive); for `Cc1ccc(O)c([N+](=O)[O-])c1` it is -0.818% (inactive); for `CCC(C)SSC(C)CC` (stereo not given) it is -12.3% (inactive).

A further experiment can be described thus: A CellTox Green Cytotoxicity Assay to monitor cytotoxicity in HEK293 cells - 8 hour (AID 1224884). Also: nearly all actives have a fitted effect of over 35% in size. The conditions noted are these: CellTox Green fluorescence; series mostly up to 76.8 µM; cytotoxicity increase: at the top concentration. The method, boiled down:
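Cytotoxicity was tracked continuously in HEK293 cells by a DNA-binding dye excluded from viable cells. Compounds were transferred in DMSO 5 h after seeding; fluorescence was recorded at intervals up to 40 h.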
With `CCCC(=O)OC`, the “cytotoxicity increase” value is -9.04% (inactive).
On the same count and under the same terms, the figure for `Cc1ccc2ccccc2n1` is 2.09% (inactive); for `CC/C=C\CCOC(=O)c1ccccc1` it is 0.34% (inactive).
The same measure, in the same setting: the result for `C=CCON/C(CCC)=C1\C(=O)CC(C)(C)C(C(=O)OC)=C1O` reads 20.6% (inactive); that for `CC(C)(C)c1ccc(N)cc1`, 7.2% (inactive).
Still for that read-out and setting: the figure for `CC/C=C\CCCCCCCCCCOC(C)=O` is 2.46% (inactive); for `C[C@@H]1CCC[C@H](C)N1CCCC(O)(c1ccccc1)c1ccccn1` (stereo not given in full) it is -16.9% [at 35.3 µM] (inactive).
For the molecule `c1cc2ccc3ccc4ccc5cccc6c(c1)c2c3c4c56`, the cytotoxicity increase was -10.4% [at 2.72 µM] (inactive).
With `CC(C)(C)C(=O)CCc1ccc(Cl)cc1`, the “cytotoxicity increase” value was 7.58% (inactive).
For the molecule `CCCCCCCC(=O)N(C)C`, the “cytotoxicity increase” value was 1.98% (inactive).
Still for that read-out and setting: the result for `COc1ccc(Cl)cc1C` reads -7.74% (inactive); that for `Cc1ccc(OC(=O)CC(C)C)cc1`, 2.12% (inactive).
Same read-out and setting: the result for `CCCCN1C(=O)c2ccccc2C1=O` reads -14% (inactive); that for `CCCC(=O)C(CC)Sc1ccoc1C` (stereo not given), 1.6% (inactive); that for `CC1(C)CC(N)CC(C)(C)N1`, 11.8% (inactive).
For the molecule `CN(C)CCCN(C)C`, the cytotoxicity increase is -3.24% [at 6.97 µM] (inactive).
On the same count and under the same terms, the result for `N[C@H]1C(O)O[C@H](CO)[C@@H](O)[C@@H]1O` (stereo not given in full) reads 0.0561% [at 35.3 µM] (inactive); that for `Cc1ccc(S(=O)(=O)NC(=O)NN2CC3CCCC3C2)cc1` (stereo not given), -13.6% [at 35.3 µM] (inactive); that for `CCCCC(O)/C=C(C)/C=C/C=C/C(=O)N1CCCC1=O` (stereo not given), -0.997% [at 35.3 µM] (inactive).
Same read-out and setting: the result for `CCN(CC)CC` reads -12.4% (inactive); that for `Cc1cccc(N)n1`, 13.5% (inactive); that for `O=C(O)Cc1ccccc1Oc1ccc(Cl)cc1Cl`, 1.01% [at 35.3 µM] (inactive).
The same measure, in the same setting: the figure for `C[n+]1ccccc1/C=N/O` is -0.329% [at 35.3 µM] (inactive); for `COc1cnc(NS(=O)(=O)c2ccc(N)cc2)nc1` it is 3.69% [at 35.3 µM] (inactive); for `COc1ccccc1N1CCN(CC(O)COc2cc(OC)c(OC)c(OC)c2)CC1` (stereo not given) it is 1.73% [at 35.3 µM] (inactive).
For the molecule `CCCCCCCCOCCC#N`, the “cytotoxicity increase” value is -3.64% (inactive).
Same read-out and setting: the result for `C/C=C/C(=O)CCCC` reads -5.13% (inactive).
On the same count and under the same terms, the figure for `CC(=O)O[C@@H]1CC2C3CCc4cc(OC(=O)c5ccccc5)ccc4C3CCC2(C)[C@H]1OC(C)=O` (stereo not given in full) is 16% [at 35.3 µM] (inactive); for `CC(C)CC(=O)N[C@H](C(=O)N[C@H](C(=O)N[C@@H](CC(C)C)[C@@H](O)CC(=O)N[C@@H](C)C(=O)N[C@@H](CC(C)C)[C@@H](O)CC(=O)O)C(C)C)C(C)C` (Isovaleryl-VV[Sta]A[Sta]-OH) it is -5.12% [at 35.3 µM] (inactive); for `Cc1cc(=O)oc2cc(O[C@@H]3SC[C@@H](O)[C@H](O)[C@H]3O)ccc12` it is -7.93% [at 35.3 µM] (inactive).
The same measure, in the same setting: the figure for `CC(C)(Sc1cc(C(C)(C)C)c(O)c(C(C)(C)C)c1)Sc1cc(C(C)(C)C)c(O)c(C(C)(C)C)c1` is 14.7% [at 35.3 µM] (inactive).
